Assay results reported in the supplement of paper PMC10849652.
The full data set covers some 7,900 targets. This sample favours those with a hit. About 0.6% of all pairs of compound and target were hits.

Assays:
Test in all cases: log2 fold change, soluble protein after heating vs DMSO (PISA); higher = thermal stabilisation; K562 cells, 10 uM, 30 min; active = over 0.2 and 3.5 SD of the protein, either way, in both replicates (recomputed)
[1] = compound: COC1=CC=C(C=C1)CN2C=CC3=C2C=C(C=C3)C(=O)NO
In short: (§1)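 Values are thermal stability changes relative to control samples and are taken from duplicates. They are stated as log2 fold changes. Before quantification by TMTpro 16plex LC-MS/MS with equalised channel sums, K562 cells at 2×10^6 cells/mL were treated with 10 μM compound for 30 min, heated in aliquots for 3 min across 48°C-58°C, pooled, extracted in PBS with 0.5% NP-40 at 4°C, and centrifuged at 21,000xg for 90 min to give the soluble supernatant.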

filanesib = compound: CON(C)C(=O)N1N=C(c2cc(F)ccc2F)S[C@@]1(CCCN)c1ccccc1 [filanesib]
In short: as §1

zotarolimus = compound: CO[C@H]1C[C@@H]2CC[C@@H](C)[C@@](O)(O2)C(=O)C(=O)N2CCCC[C@H]2C(=O)O[C@H]([C@H](C)C[C@@H]2CC[C@H](n3cnnn3)[C@H](OC)C2)CC(=O)[C@H](C)/C=C(\C)[C@@H](O)[C@@H](OC)C(=O)[C@H](C)C[C@H](C)/C=C/C=C/C=C/1C [zotarolimus]
In short: as §1

idasanutlin = compound: COc1cc(C(=O)O)ccc1NC(=O)[C@@H]1N[C@@H](CC(C)(C)C)[C@](C#N)(c2ccc(Cl)cc2F)[C@H]1c1cccc(Cl)c1F [idasanutlin]
In short: as §1

alisertib = compound: COc1cc(Nc2ncc3c(n2)-c2ccc(Cl)cc2C(c2c(F)cccc2OC)=NC3)ccc1C(=O)O [alisertib]
In short: as §1

[2] = compound: COc1cc2nc(-c3cc(F)ccc3O)nc(N[C@@H]3CNC[C@H]3C(C)(C)O)c2cc1OC
In short: as §1

gefitinib = compound: COc1cc2ncnc(Nc3ccc(F)c(Cl)c3)c2cc1OCCCN1CCOCC1 [gefitinib]
In short: as §1

[3] = compound: COc1cccc2cc(-c3nc([C@H]4CC[C@H](C(=O)O)CC4)n4ncnc(N)c34)[nH]c12
In short: as §1

lapatinib = compound: CS(=O)(=O)CCNCc1ccc(-c2ccc3ncnc(Nc4ccc(OCc5cccc(F)c5)c(Cl)c4)c3c2)o1 [lapatinib]
In short: as §1

pictilisib = compound: CS(=O)(=O)N1CCN(Cc2cc3nc(-c4cccc5[nH]ncc45)nc(N4CCOCC4)c3s2)CC1 [pictilisib]
In short: as §1

[4] = compound: CS(=O)(=O)c1ccc(-c2cnc(N)c(C(=O)Nc3ccccc3)n2)cc1
In short: as §1

crizotinib = compound: C[C@@H](Oc1cc(-c2cnn(C3CCNCC3)c2)cnc1N)c1c(Cl)ccc(F)c1Cl [crizotinib]
In short: as §1

[5] = compound: C[C@@H]1COCCN1C2=NC(=NC(=C2)C3(CC3)S(=O)(=O)C)C4=C5C=CNC5=CC=C4
In short: as §1

[6] = compound: C[C@H](C1=CC=C(C=C1)C(=O)NC2=C3C=CNC3=NC=C2)N
In short: as §1

duvelisib = compound: C[C@H](Nc1ncnc2nc[nH]c12)c1cc2cccc(Cl)c2c(=O)n1-c1ccccc1 [duvelisib]
In short: as §1

gandotinib = compound: Cc1cc(Nc2cc(CN3CCOCC3)c3nc(C)c(Cc4ccc(Cl)cc4F)n3n2)n[nH]1 [gandotinib]
In short: as §1

tozasertib = compound: Cc1cc(Nc2cc(N3CCN(C)CC3)nc(Sc3ccc(NC(=O)C4CC4)cc3)n2)n[nH]1 [tozasertib]
In short: as §1

[7] = compound: Cc1cc(SCc2sc(-c3ccc(C(F)(F)F)cc3)nc2C)ccc1OCC(=O)O
In short: as §1

doramapimod = compound: Cc1ccc(-n2nc(C(C)(C)C)cc2NC(=O)Nc2ccc(OCCN3CCOCC3)c3ccccc23)cc1 [doramapimod]
In short: as §1

ispinesib = compound: Cc1ccc(C(=O)N(CCCN)[C@@H](c2nc3cc(Cl)ccc3c(=O)n2Cc2ccccc2)C(C)C)cc1 [ispinesib]
In short: as §1

Measured: log2 fold change

RPA1 (UniProt P27694)
Chain of UniProt P27694 (P27694 whole entry, looked up): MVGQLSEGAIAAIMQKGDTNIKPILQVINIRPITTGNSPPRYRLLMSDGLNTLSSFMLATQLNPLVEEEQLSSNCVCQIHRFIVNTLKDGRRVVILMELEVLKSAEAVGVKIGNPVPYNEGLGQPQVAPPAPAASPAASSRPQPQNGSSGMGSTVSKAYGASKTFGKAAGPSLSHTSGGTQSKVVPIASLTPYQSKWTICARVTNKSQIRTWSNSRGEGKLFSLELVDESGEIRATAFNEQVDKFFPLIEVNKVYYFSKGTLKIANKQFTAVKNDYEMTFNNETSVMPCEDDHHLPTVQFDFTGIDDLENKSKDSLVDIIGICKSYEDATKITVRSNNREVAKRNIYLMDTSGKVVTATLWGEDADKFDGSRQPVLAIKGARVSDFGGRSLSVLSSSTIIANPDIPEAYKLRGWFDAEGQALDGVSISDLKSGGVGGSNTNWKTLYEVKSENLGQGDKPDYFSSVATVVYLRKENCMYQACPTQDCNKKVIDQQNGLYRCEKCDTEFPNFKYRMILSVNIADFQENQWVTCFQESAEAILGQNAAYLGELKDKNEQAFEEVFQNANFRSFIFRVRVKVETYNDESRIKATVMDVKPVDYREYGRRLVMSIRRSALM
inactive: [1] 0.053 | filanesib -0.006 | zotarolimus 0.018 | idasanutlin -0.042 | alisertib 0.027 | [2] 0.049 | gefitinib -0.001 | [3] -0.133 | lapatinib 0.006 | pictilisib -0.088 | [4] -0.028 | crizotinib -0.019 | [5] -0.199 | [6] 0.036 | duvelisib -0.035 | gandotinib -0.103 | tozasertib 0.015 | [7] 0.022 | doramapimod -0.05 | ispinesib 0.004

RAC3 (UniProt P60763)
active: doramapimod 0.262
inactive: [1] 0.025 | filanesib 0.031 | zotarolimus 0.125 | idasanutlin 0.017 | alisertib -0.038 | [2] -0.067 | gefitinib 0.017 | [3] 0.026 | lapatinib 0.061 | pictilisib 0.071 | [4] 0.074 | crizotinib 0.097 | [5] 0.073 | [6] -0.027 | duvelisib 0.145 | gandotinib 0 | tozasertib -0.086 | [7] 0.005 | ispinesib -0.013

RARS2 (UniProt Q5T160)
Chain of UniProt Q5T160 (Q5T160 whole entry, looked up): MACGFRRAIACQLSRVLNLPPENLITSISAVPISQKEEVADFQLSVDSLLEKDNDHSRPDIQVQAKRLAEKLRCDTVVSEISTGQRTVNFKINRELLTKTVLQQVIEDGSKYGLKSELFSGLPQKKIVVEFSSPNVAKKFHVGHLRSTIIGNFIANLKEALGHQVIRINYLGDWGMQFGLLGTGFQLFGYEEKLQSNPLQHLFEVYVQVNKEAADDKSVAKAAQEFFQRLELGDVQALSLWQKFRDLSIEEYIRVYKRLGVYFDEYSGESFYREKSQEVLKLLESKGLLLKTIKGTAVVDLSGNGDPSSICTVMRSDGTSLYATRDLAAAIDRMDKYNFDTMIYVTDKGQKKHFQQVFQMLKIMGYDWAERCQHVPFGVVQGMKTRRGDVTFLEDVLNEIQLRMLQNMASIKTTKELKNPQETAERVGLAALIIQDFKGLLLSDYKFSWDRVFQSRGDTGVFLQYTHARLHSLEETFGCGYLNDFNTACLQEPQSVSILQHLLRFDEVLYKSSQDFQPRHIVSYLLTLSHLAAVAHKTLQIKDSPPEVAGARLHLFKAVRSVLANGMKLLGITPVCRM
inactive: [1] 0.009 | zotarolimus 0.007 | idasanutlin -0.071 | alisertib -0.016 | [2] -0.028 | gefitinib -0.013 | [3] 0.051 | lapatinib 0.051 | pictilisib -0.031 | [4] -0.026 | crizotinib -0.016 | [5] 0.091 | [6] -0.021 | duvelisib 0.018 | gandotinib -0.075 | tozasertib 0.01 | [7] 0.019 | doramapimod -0.017 | ispinesib -0.033
active: filanesib -0.245

SLC12A9 (UniProt Q9BXP2)
Chain of UniProt Q9BXP2 (Q9BXP2 whole entry, looked up): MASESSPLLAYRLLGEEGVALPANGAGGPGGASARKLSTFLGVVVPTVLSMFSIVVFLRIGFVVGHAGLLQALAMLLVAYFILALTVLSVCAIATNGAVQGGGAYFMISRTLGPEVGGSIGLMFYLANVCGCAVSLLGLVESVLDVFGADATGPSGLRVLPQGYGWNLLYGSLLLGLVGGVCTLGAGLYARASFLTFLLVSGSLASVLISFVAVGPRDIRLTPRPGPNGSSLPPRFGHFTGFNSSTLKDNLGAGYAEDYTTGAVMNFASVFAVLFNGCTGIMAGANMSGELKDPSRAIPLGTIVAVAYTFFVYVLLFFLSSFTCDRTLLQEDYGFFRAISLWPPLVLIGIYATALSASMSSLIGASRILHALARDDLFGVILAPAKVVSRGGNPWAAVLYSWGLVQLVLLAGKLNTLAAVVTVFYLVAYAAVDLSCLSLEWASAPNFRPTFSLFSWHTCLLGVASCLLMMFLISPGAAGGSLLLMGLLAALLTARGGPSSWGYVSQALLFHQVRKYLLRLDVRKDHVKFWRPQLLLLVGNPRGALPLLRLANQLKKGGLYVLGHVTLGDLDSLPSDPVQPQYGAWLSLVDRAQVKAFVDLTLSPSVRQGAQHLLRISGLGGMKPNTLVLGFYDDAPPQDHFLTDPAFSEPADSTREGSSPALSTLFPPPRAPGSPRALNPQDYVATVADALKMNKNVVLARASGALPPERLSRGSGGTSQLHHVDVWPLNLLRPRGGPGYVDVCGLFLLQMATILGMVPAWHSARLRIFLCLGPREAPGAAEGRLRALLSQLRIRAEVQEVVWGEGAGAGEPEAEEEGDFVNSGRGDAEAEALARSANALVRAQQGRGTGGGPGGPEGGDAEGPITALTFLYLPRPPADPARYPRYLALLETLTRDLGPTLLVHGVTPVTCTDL
inactive: [1] -0.022 | filanesib -0.093 | zotarolimus 0.091 | idasanutlin 0.044 | alisertib -0.106 | [2] 0.049 | gefitinib -0.151 | [3] 0.023 | lapatinib 0.075 | pictilisib -0.121 | [4] -0.071 | [5] -0.022 | [6] 0.016 | duvelisib -0.038 | gandotinib -0.16 | tozasertib 0.001 | [7] -0.074 | doramapimod -0.012
active: crizotinib -0.315 | ispinesib -0.713

ROR2 (UniProt Q01974)
Chain of UniProt Q01974 (Q01974 whole entry, looked up): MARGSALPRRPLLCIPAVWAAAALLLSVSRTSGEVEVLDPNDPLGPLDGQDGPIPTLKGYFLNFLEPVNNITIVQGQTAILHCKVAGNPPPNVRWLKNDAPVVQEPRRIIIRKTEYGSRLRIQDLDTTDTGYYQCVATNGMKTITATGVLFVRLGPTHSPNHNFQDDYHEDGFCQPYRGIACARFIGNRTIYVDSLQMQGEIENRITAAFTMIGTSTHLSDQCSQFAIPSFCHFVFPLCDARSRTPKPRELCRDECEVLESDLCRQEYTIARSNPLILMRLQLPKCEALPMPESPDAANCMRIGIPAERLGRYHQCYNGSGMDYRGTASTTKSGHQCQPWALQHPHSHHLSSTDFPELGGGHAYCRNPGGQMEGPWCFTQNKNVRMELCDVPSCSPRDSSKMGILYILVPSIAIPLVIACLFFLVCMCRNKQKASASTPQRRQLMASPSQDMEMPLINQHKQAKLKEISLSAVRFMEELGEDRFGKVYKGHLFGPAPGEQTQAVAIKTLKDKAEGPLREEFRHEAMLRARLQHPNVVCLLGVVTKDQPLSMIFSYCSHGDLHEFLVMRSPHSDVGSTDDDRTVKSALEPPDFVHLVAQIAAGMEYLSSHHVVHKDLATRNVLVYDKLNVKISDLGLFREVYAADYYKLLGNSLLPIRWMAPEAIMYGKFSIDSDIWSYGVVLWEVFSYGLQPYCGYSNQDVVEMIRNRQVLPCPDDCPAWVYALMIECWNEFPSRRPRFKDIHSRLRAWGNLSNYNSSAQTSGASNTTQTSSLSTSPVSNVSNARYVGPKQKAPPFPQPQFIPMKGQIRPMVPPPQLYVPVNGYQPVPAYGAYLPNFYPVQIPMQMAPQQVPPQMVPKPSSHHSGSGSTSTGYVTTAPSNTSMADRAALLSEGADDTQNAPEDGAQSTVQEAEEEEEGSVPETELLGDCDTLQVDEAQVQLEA
inactive: [1] -0.172 | filanesib -0.017 | zotarolimus 0.082 | idasanutlin 0 | alisertib -0.013 | [2] 0.022 | gefitinib 0.009 | [3] 0.012 | lapatinib 0.021 | pictilisib -0.079 | [4] 0.028 | crizotinib 0.007 | [5] 0.081 | [6] -0.031 | duvelisib 0.049 | gandotinib -0.007 | tozasertib -0.025 | [7] 0.097 | doramapimod -0.04 | ispinesib 0.083

SESN2 (UniProt P58004)
Chain of UniProt P58004 (P58004 whole entry, looked up): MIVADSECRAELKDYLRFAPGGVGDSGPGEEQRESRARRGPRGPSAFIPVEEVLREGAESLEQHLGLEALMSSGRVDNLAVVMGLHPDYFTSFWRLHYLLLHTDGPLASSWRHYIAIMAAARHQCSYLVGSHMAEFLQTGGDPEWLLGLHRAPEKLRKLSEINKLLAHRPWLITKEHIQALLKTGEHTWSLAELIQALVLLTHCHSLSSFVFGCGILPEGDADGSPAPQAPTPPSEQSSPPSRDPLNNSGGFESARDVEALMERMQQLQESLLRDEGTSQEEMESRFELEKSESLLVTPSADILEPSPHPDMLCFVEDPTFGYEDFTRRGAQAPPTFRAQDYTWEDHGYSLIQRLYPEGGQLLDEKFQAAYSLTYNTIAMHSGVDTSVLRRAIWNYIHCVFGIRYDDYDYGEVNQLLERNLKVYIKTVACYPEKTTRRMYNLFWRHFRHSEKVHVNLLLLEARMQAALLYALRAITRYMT
inactive: [1] 0.013 | filanesib -0.174 | zotarolimus 0.099 | idasanutlin -0.107 | alisertib -0.005 | [2] -0.112 | gefitinib 0.08 | [3] -0.085 | lapatinib 0.25 | pictilisib 0.167 | [4] 0.042 | crizotinib -0.191 | [5] -0.028 | [6] 0.077 | duvelisib -0.018 | gandotinib -0.046 | tozasertib 0 | [7] 0.006 | doramapimod 0.192 | ispinesib -0.322

SCG3 (UniProt Q8WXD2)
Chain of UniProt Q8WXD2 (Q8WXD2 whole entry, looked up): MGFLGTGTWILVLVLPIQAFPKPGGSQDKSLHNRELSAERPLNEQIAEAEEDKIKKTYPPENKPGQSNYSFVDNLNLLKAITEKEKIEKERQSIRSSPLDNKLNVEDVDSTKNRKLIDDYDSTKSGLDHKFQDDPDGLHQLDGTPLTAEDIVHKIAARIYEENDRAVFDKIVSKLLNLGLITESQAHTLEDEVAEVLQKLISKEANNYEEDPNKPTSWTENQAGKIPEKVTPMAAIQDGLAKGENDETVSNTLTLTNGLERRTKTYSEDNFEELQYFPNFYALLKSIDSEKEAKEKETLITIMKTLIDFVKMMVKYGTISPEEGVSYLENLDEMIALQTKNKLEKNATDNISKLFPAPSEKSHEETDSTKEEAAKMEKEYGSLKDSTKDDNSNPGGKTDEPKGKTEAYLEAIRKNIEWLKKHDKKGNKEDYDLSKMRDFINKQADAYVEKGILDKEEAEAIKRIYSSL
inactive: [1] 0.002 | filanesib -0.001 | zotarolimus -0.044 | idasanutlin -0.056 | alisertib 0.128 | [2] -0.082 | gefitinib 0.089 | [3] -0.236 | lapatinib 0.07 | pictilisib -0.086 | [4] -0.069 | crizotinib 0.074 | [5] -0.089 | [6] -0.109 | duvelisib 0 | gandotinib -0.101 | tozasertib 0.075 | [7] -0.194 | doramapimod 0.124 | ispinesib 0.171

RAB3IL1 (UniProt Q8TBN0)
Chain of UniProt Q8TBN0 (Q8TBN0 whole entry, looked up): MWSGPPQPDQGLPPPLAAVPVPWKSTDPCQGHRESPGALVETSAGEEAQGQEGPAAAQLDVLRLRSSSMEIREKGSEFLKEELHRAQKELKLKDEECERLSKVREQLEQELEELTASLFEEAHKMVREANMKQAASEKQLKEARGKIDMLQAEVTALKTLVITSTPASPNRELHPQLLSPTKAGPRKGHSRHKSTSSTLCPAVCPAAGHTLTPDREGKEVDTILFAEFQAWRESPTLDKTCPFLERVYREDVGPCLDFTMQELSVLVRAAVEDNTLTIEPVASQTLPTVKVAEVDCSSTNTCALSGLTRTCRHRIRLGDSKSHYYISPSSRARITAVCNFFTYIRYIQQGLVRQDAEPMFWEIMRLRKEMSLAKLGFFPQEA
inactive: [1] -0.006 | filanesib -0.003 | zotarolimus -0.023 | idasanutlin 0 | alisertib -0.115 | [2] 0.07 | gefitinib 0.033 | [3] 0.038 | lapatinib 0.001 | pictilisib -0.019 | [4] 0.009 | crizotinib 0.086 | [5] 0.071 | [6] 0.031 | duvelisib 0.026 | gandotinib 0.012 | tozasertib 0 | [7] -0.009 | doramapimod -0.021 | ispinesib 0.04
